# Test results published in PMC3795721, “Screening for Protein-DNA Interactions by Automatable DNA-Protein Interaction ELISA”.
# Biological target: AT4G31550 (Arabidopsis thaliana, UniProt Q9SV15 228-325)
# Test: DPI-ELISA; DPI-ELISA, streptavidin 384-well plate, 1-2 pmol biotinylated dsDNA per well, crude native E. coli extract, anti-His detection; buffer as in Brand et al. [46],; high values mean tight binding
# Settings: tags: C-terminal His (pET-DEST42); label: 5' biotin on forward strand; dsDNA, one strand shown
# AT4G31550, sequence (Q9SV15 228-325): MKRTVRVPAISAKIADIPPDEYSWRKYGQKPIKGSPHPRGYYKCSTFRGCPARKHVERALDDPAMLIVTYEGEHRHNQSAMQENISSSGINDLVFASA
row,Sequence,binding signal [absorbance]
1,AAAAAAAAGCTTCGGAGTCTTGAGAAAAAA,0.685 ± 0.0354
2,AAAAAATTCCGGCTTGACGCTGCATAAAAA,0.655 ± 0.106
3,AAAAAATATGGCACTCGCCGCACATCAAAA,0.755 ± 0.191
4,AAAAAAGGGTATACTCGCAGCCCCTAAAAA,0.51 ± 0.0849
5,AAAAAATTTGCGCTTCATCCTGCCCCAAAA,0.715 ± 0.106
6,AAAAAACAGTTCGATGTCACCCCCGCAAAA,0.565 ± 0.106
7,AAAAAATGGTACTCAGAGTTATAGACAAAA,0.66 ± 0.141
8,AAAAAAGTTCGGGGCTTGGTTTGGAAAAAA,0.765 ± 0.205
9,AAAAAAAATTAGTCTCTTCGTCTCCCAAAA,0.575 ± 0.106
10,AAAAAATCCATTCTTCGCGTTTATCCAAAA,0.53 ± 0.0849
11,AAAAAAGGTCTGGACGATCACCGGGAAAAA,0.565 ± 0.12
12,AAAAAAGGAAGTACTGACGATCTGGAAAAA,0.615 ± 0.148
13,AAAAAACATGTCGCACCTGTACTAACAAAA,0.66 ± 0.127
14,AAAAAATGCCCTTTTTATCTTTATGTAAAA,0.65 ± 0.0707
15,AAAAAAAACTGTCGCCCCCGGCTGGCAAAA,0.545 ± 0.12
16,AAAAAATGTATTCGTGTCCACTCCATAAAA,0.53 ± 0.0707
17,AAAAAACCGTCTTATCTCTCGTCCCTAAAA,0.565 ± 0.12
18,AAAAAACGCCTTATGCCTCCCGCTCGAAAA,0.675 ± 0.0354
19,AAAAAAATCAGCCTGACTCTGGGCGTAAAA,0.71 ± 0.141

row,Sequence,binding signal [absorbance]
1,AAAAAATTGGTTCTCATTTCTACTTCAAAA,0.57 ± 0.127
2,AAAAAAACTATAGTCTTTGTCATGATAAAA,0.64 ± 0.0707
3,AAAAAAAGTTTGACCTTGGCGTTCGTAAAA,3.5 ± 0.148
4,AAAAAACTCGACATAGAATGCGGAAAAAAA,0.655 ± 0.106
5,AAAAAAGTCCGCCCTTAATTCATATTAAAA,1.37 ± 0.269
6,AAAAAACCGATCATCACATATCACTGAAAA,0.58 ± 0.141
7,AAAAAATACTCTTCCTCGTTCTTGGTAAAA,0.57 ± 0.127
8,AAAAAATTTGGTCTTCGTCCTCGCTTAAAA,0.9 ± 0.0707
9,AAAAAAGGGTCGCTGTGAGCTCATGAAAAA,0.575 ± 0.12
10,AAAAAATTCTTAGTTAGATTCACCTCAAAA,0.575 ± 0.134
11,AAAAAATCTATTCCATTTCGCCTTCTAAAA,0.68 ± 0.141
12,AAAAAATGGATCTTTACTTTAGGCCAAAAA,0.92 ± 0.424
13,AAAAAAGTTATTATACCTGATCTCGCAAAA,1 ± 0.778
14,AAAAAACCCCAGATTTCCAGCAGTTCAAAA,0.945 ± 0.629
15,AAAAAAGCTCCCGTCTCTTAGTTCTAAAAA,0.695 ± 0.12
16,AAAAAATCCCTGCTCCCCTGGTTCCTAAAA,0.45 ± 0.141
17,AAAAAATTTGCTCTTTTGGTTTTCACAAAA,0.64 ± 0.0707
18,AAAAAATAGGCGTTATGGCTAACACCAAAA,0.685 ± 0.106
19,AAAAAATCGCGAACGTACGTCCGCGGAAAA,0.51 ± 0.113
